Only some compounds are listed: those with a hit (about 4.1% of all), similar ones and a draw of the others.
Bfl-1 A1 inh: inhibitors of the anti-apoptotic protein A1, read as caspase activation; AID 2462; 330,000 compounds, 0.066% hits; caspase activation, % (concentration not given with the values); MEF A1-2A-BIM cells, Caspase-Glo 3/7 luminescence, 3 h; percent of clofoctol response, vehicle zero;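 active = over half of replicate activation scores above 10%, or exactly half above 10 with the replicate mean above 10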
Beta apoptosis: blocks beta cell apoptosis; INS-1E cytokine-induced death, ATP luminescence, 48 h; percent of positive-control rescue, neutral wells zero; 300,000 compounds, 0.8% hits; protection from apoptosis, % (concentration not given with the values);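 active = Every replicate reaches about 75%, or at least half do and their mean reaches it too, limit read from the data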;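 note: 0% = cytokine-treated negative control wells and 100% = positive control rescue; higher means more ATP so stronger rescue from cytokine killing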
aSyn UTR inh: MLPCN primary screen, SNCA 5' untranslated region | alpha-synuclein 5'UTR reporter, inhibitor activity | inhibition, % (tested at 7.5 µM) | 300,000 compounds, 0.82% hits; in the data active = inhibition above about 60%;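 note: H4 neuroglioblastoma cells stably carrying SNCA 5'UTR luciferase fusion; 0% = DMSO wells and 100% = positive control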
CSC inhib: cancer stem cell inhibition; inhibition, % at 7.5 µM; cancer stem cell-like cells viability, luminescence; 300,000 compounds, 1.1% hits; in the data active = inhibition above about 75%; tested in HMLE shEcad cells
Mdm2 MdmX PPI: disrupts the human Mdm2-MdmX interaction. O15151+Q00987. SaOS-2 split-luciferase Mdm2/MdmX complementation, luminescence. inhibition, % at 8 µM. 330,000 compounds, 3% hits. AID 485346;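 active = inhibition of at least 50% at 8 µM in the primary screen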
Mdm2 MdmX conf: confirmation of human Mdm2/MdmX interaction inhibitors; shares compounds with Mdm2 MdmX PPI; Mdm2-MdmX binding, luminescent assay; inhibition, % at 8 µM; 10,000 compounds, 55% hits; in the data active = inhibition above about 40%
Full FLuc ctr: full-length luciferase inhibition in Mdm2/MdmX counter-screen. shares compounds with Mdm2 MdmX PPI. SaOS-2 full-length luciferase counterscreen, luminescence. inhibition, % at 8 µM. 6,200 compounds, 77% hits. AID 504607;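 active = mean inhibition at 8 µM reaching about 37%, which flags the compound as non-specific, limit read from the data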;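 note: p53-null SaOS-2 cells with luciferase driven by a doxycycline-inducible promoter; compound on cells about two nights before reading with doxycycline added after day one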
Starred values were filed as active, the others as inactive; · = no result given.

SMILES | Bfl-1 A1 inh | Beta apoptosis | aSyn UTR inh | CSC inhib | Mdm2 MdmX PPI | Mdm2 MdmX conf | Full FLuc ctr
CNC(=O)CSc1nnc(-c2ccco2)n1-c1cccc(OC)c1 | 0.4 | -5.0 | 8.1 | -5.3 | 23.9 | · | ·
CCOC(=O)CN(C(=O)CNC(=O)c1ccco1)C(C(=O)NC1CCCCC1)c1cccnc1 (centres undefined) | 1.0 | -1.7 | -10.7 | -11.6 | 23.5 | · | ·
CCCN1CCC(=O)N([C@H](CN=[N+]=[N-])CC(C)C)CC1 | 1.3 | -12.7 | -10.2 | -3.7 | -8.6 | · | ·
Cc1ccc(N=Nc2ccc(O)c3ncccc23)cc1C | -4.4 | -6.4 | 73.8* | 1.3 | 78.2* | 87.5* | 25.6
C=C(C)COc1ccc(-c2n[nH]c(C)c2-c2ccc(OC)c(OC)c2)c(O)c1 | 0.3 | 20.5 | 49.3 | 80.9* | 70.9* | 53.6* | 62.7*
CCOc1ccc(N(CC(=O)Nc2ccc(OC)cc2OC)S(=O)(=O)c2c(C)[nH]c(=O)[nH]c2=O)cc1 | -0.2 | -0.9 | 4.5 | 5.2 | -27.7 | · | ·
O=C(NCC1CCCCC1)C1(CC2CC(c3ccc(Cl)cc3)=NO2)CCNCC1 (centres undefined) | -0.4 | -8.1 | -44.3 | 9.8 | 66.5* | 25.9 | ·
COC(=O)c1cc(=O)n(CCc2ccc(OC)cc2)c(=Nc2ccc(F)c(Cl)c2)s1 | 1.3 | 52.7 | -28.1 | 100.0* | 71.5* | -3.3 | ·
COc1cccc(Nc2nc(N)c([N+](=O)[O-])c(NCc3ccccc3)n2)c1 | -0.3 | 1.3 | 34.4 | 37.1 | 35.9 | · | ·
COc1ccc(-c2cnc(N)nc2-c2ccc(OC)cc2O)cc1 | 0.2 | -16.1 | 2.7 | 17.7 | 58.0* | 17.8 | ·
Cc1ccc(OCCNC(=O)c2ccccc2F)cc1 | 0.4 | 5.5 | -23.2 | -0.2 | 12.2 | · | ·
Cc1ccc(/C=N/NC(=O)c2cc(-c3cccnc3)nc3ccccc23)cc1 | 1.2 | 19.3 | 80.9* | 42.1 | 53.9* | 40.5* | 48.2*
NS(=O)(=O)c1ccc(N/N=C/c2cn(-c3ccccc3)nc2-c2cccs2)c([N+](=O)[O-])c1 | -0.2 | 108.2* | -48.9 | 96.0* | 96.0* | 15.4 | ·
CC(=O)N1c2ccc(S(=O)(=O)NCCC(=O)Nc3cccc(Cl)c3)cc2CC1C (centres undefined) | 1.2 | · | 1.6 | 1.1 | 17.2 | · | ·
O=C(CSc1nc2nn(-c3ccccc3)c(=O)c-2c2n1CCCCC2)Nc1ccc(F)c(F)c1 | -1.3 | 2.5 | · | -10.2 | 55.0* | 21.6 | ·
C/C(=N\NC(=O)c1ccc(Cl)c(Cl)c1)c1ccccn1 | -1.9 | 93.1* | 28.0 | 81.5* | 83.5* | 81.5* | 25.9
CC(C)(C)c1ccc(/C=C2\SC(=O)N(CCNC(=O)c3cccc(S(=O)(=O)N4CCOCC4)c3)C2=O)cc1 | -7.1 | · | -89.2 | · | 70.0* | 75.9* | 86.1*
Cc1cccc(C)c1NC(=O)CNC(=O)c1cn(-c2ccccc2)nc1-c1ccccc1 | -0.3 | · | 16.9 | 9.7 | 9.2 | · | ·
O=C(NCC1CCCO1)c1cc2ccccc2cc1O (centres undefined) | -0.8 | 3.3 | -125.2 | -6.0 | -19.2 | · | ·
CCCC1=Nc2cc(C(=O)NCCCOC(C)C)ccc2Sc2ccccc21 | 0.2 | -3.9 | 11.2 | 66.3 | 50.5* | 65.7* | 71.0*
Cc1ccc(NC(=O)COc2coc(CN3CCN(c4ccccc4)CC3)cc2=O)cc1 | 0.5 | · | 1.5 | 0.1 | 3.1 | · | ·
C[C@H](CO)N1C[C@H](C)[C@@H](CN(C)S(=O)(=O)c2cn(C)cn2)Oc2c(NC(=O)Nc3ccc4c(c3)OCO4)cccc2C1=O | -0.9 | 1.1 | · | -18.2 | -14.5 | · | ·
COc1ccc(-c2csc(NC(=S)NC(=O)c3ccco3)n2)cc1Br | -0.1 | 12.5 | 3.9 | 71.6 | 82.2* | 55.5* | 23.1
CCN(CC)c1ccc(NC(=O)COC(=O)/C=C/c2nc3ccccc3s2)cc1 | 1.1 | -1.8 | -28.7 | -12.4 | -7.0 | · | ·
Cc1[nH]c(C)c(C(=O)/C=C/c2ccc([N+](=O)[O-])cc2)c1C | -0.2 | -6.4 | -232.0 | -0.4 | 40.2 | · | ·
Cc1nc2ccccc2n1Cc1ccccc1 | 0.2 | 4.7 | -46.5 | 18.3 | 13.7 | · | ·
Cc1cccc(N=c2oc3cc(O)ccc3cc2C(N)=O)c1 | -1.4 | -0.6 | -77.5 | 8.2 | 50.4* | -36.6 | ·
O=C(CCl)N1CCN2C(=O)c3ccccc3C12c1ccc(Cl)cc1 (centres undefined) | -0.5 | 12.9 | 36.1 | 59.2 | 100.1* | 48.2* | 28.5
